Laboratory results reported in PubChem BioAssay AID463208 (Broad Institute, 2010).
A number with no mark means an inactive call. The source made the active and inactive calls.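 The calls were made as follows: active = AC50 at most tenfold above the top tested concentration; inconclusive = flat fit with 30 to 70% activity, or a poor fit; inactive = AC50 over tenfold above the top dose.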

Assay: inhibition of yeast nuclear histone deacetylase activity – cell lysate, fluorescence, yeast nuclear extract, mechanism study for Sdo1 growth activator project, dose response (AID 463208)
Conditions: yeast nuclear extract HDAC activity, fluorogenic substrate

| SMILES | AC50 |
| --- | --- |
| O=C(CSc1nc(-c2cccs2)cc(C(F)(F)F)n1)NCc1ccco1 | > 50 µM |
| O=C(O)CCCn1nc(C(F)(F)F)c2c1CCCCC2 | > 50 µM |
| O=C(CSc1nc(-c2ccco2)cc(C(F)(F)F)n1)NCc1cccs1 | > 50 µM |
| Cc1ccc2c(CC(=O)NNC(=O)c3ccccc3)coc2c1 | > 50 µM |
| Cc1ccc(NC(=O)c2ccc(NCC3CCCO3)c([N+](=O)[O-])c2)cc1 (stereo not drawn) | > 50 µM |
| Cc1ccc(Cn2c(Sc3ncccn3)nc3c2c(=O)[nH]c(=O)n3C)cc1 | > 50 µM |
| CC(C(=O)Nc1cccnc1)N1Cc2ccccc2C1=O (stereo not drawn) | > 50 µM |
| CC(C(=O)Nc1cccnc1)N1C(=O)c2ccccc2C1=O (stereo not drawn) | > 50 µM |
| CSCC[C@H](NC(=O)OC(C)(C)C)c1nnc(SCC(N)=O)o1 | > 50 µM |
| CCOC(=O)/C=C1\SCC(=O)N1CC(=O)NC12CC3CC(CC(C3)C1)C2 | > 50 µM |
| O=C(CCSc1nc(-c2ccco2)cc(C(F)(F)F)n1)NCCc1cccs1 | > 50 µM |
| O=C(COC(=O)Cc1ccsc1)Nc1ccccc1 | > 50 µM |
| CC(=O)N(C)C1C(=O)C(=O)c2ccccc2C1=O (stereo not drawn) | > 50 µM |
| COc1ccc(-c2c(C)sc(NC(=O)c3ccnn3C)c2C#N)cc1 | > 50 µM |
| COc1ccc(OCC(O)Cn2c(Nc3ccccc3)nc3c2c(=O)n(C)c(=O)n3C)cc1 (stereo not drawn) | > 50 µM |
| Cc1ccc(Cn2c(CN3CC(C)OC(C)C3)nc3c2c(=O)n(C)c(=O)n3C)cc1 (stereo not drawn) | > 50 µM |
| O=C(Nc1ccccc1)c1ccc(NCC2CCCO2)c([N+](=O)[O-])c1 (stereo not drawn) | > 50 µM |
| CC(C(=O)Nc1ccccc1)N1C(=O)c2ccccc2C1=O (stereo not drawn) | > 50 µM |
| O=C(C(c1ccccc1)c1ccccc1)N(Cc1ccco1)C1CCS(=O)(=O)C1 (stereo not drawn) | > 50 µM |
| Cn1c(=O)[nH]c(=O)c2c1nc(Sc1nc3ccccc3[nH]1)n2Cc1ccccc1 | > 50 µM |
| Cc1sc(NC(=O)c2ccnn2C)c(C#N)c1-c1ccc(F)cc1 | > 50 µM |
| CC(/C=C/C(=O)NO)=C\[C@@H](C)C(=O)c1ccc(N(C)C)cc1 | < 0.00075 µM (active) |
| CC(=O)N(C1CCCCC1)C1C(=O)C(=O)c2ccccc2C1=O (stereo not drawn) | > 50 µM |
